Where “and” joins values, the source holds several entries; their conditions need not be identical. Identical values can stand only once. The whole screen tested about 5,500 compounds, of which about 2,000 (36%) were called active. About 18% were inconclusive and are not listed. No stated cut-off is given here; in the data, active means normalized growth mostly below about 0.91 (no sharp cut-off); inconclusive means no clear call, values can overlap the other calls; inactive means mostly above about 0.92. The list shows a part of the results.
Assay: chemical genetic growth profiling, strain panel (AID 1159580);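 further: tested at 20 µM; growth read once vehicle control cultures reached saturation at 30 °C; 1 = growth at the plate median or of vehicle wells; lower values mean less growth of the strain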
Details: growth OD

Measured: normalized growth

CC1=C(/C=C/C(C)=C/C=C/C(C)=C/C(=O)O)C(C)(C)CCC1
inactive: S. cerevisiae deletion strains, locus YJR075W, strain HOC1, active compounds read low 1.01 | S. cerevisiae deletion strains, locus YKL009W, strain mrt4, active compounds read low 0.992 | S. cerevisiae deletion strains, locus YKL068W, active compounds read low 1.02 | S. cerevisiae deletion strains, locus YKL085W, strain MDH1 (second series), active compounds read low 1.02 | S. cerevisiae deletion strains, locus YKL085W, strain MDH1, active compounds read low 1.02 | S. cerevisiae deletion strains, locus YKL160W, strain elf1, active compounds read low 0.93 | S. cerevisiae deletion strains, locus YKL190W, strain CNB1, active compounds read low 1.01 | S. cerevisiae deletion strains, locus YKR001C, strain vps1, active compounds read low 1.02 | S. cerevisiae deletion strains, locus YKR026C, strain gcn3, active compounds read low 1.01 | S. cerevisiae deletion strains, locus YKR091W, strain srl3, active compounds read low 1.01 | S. cerevisiae deletion strains, locus YLL001W, strain dnm1, active compounds read low 0.963 | S. cerevisiae deletion strains, locus YLL026W, active compounds read low 0.996 | S. cerevisiae deletion strains, locus YLL041C, strain sdh2, active compounds read low 1.02 | S. cerevisiae deletion strains, locus YLR027C, strain aat2, active compounds read low 0.966 | S. cerevisiae deletion strains, locus YLR039C, strain RIC1, active compounds read low 0.945 | S. cerevisiae deletion strains, locus YLR058C, strain SHM2, active compounds read low 1.01 | S. cerevisiae deletion strains, locus YLR102C, strain apc9, active compounds read low 1.04 | S. cerevisiae deletion strains, locus YLR113W, strain HOG1, active compounds read low 0.978 | S. cerevisiae deletion strains, locus YLR221C, strain rsa3, active compounds read low 0.982 | S. cerevisiae deletion strains, locus YLR258W, strain gsy2, active compounds read low 0.972 | S. cerevisiae deletion strains, locus YLR262C, strain YPT6, active compounds read low 0.93 | S. cerevisiae deletion strains, locus YLR268W, strain sec22, active compounds read low 1 | S. cerevisiae deletion strains, locus YLR320W, strain mms22, active compounds read low 0.935 | S. cerevisiae deletion strains, locus YLR330W, strain CHS5, active compounds read low 1.01 | S. cerevisiae deletion strains, locus YLR342W, strain FKS1 (second series), active compounds read low 1.02 | S. cerevisiae deletion strains, locus YLR342W, strain FKS1, active compounds read low 0.922 | S. cerevisiae deletion strains, locus YLR357W, strain rsc2, active compounds read low 0.94 | S. cerevisiae deletion strains, locus YLR370C, strain arc18, active compounds read low 0.989 | S. cerevisiae deletion strains, locus YLR371W, strain rom2, active compounds read low 1.03 | S. cerevisiae deletion strains, locus YLR384C, strain iki3, active compounds read low 0.995 | S. cerevisiae deletion strains, locus YLR418C, strain cdc73, active compounds read low 1.05 | S. cerevisiae deletion strains, locus YML016C, strain PPZ1, active compounds read low 1.01 | S. cerevisiae deletion strains, locus YML032C, strain rad52, active compounds read low 1.03 | S. cerevisiae deletion strains, locus YML120C, strain ndi1, active compounds read low 1.01 | S. cerevisiae deletion strains, locus YML124C, strain tub3, active compounds read low 1.03 | S. cerevisiae deletion strains, locus YMR058W, strain fet3, active compounds read low 0.948 | S. cerevisiae deletion strains, locus YMR078C, strain ctf18, active compounds read low 1.04 | S. cerevisiae deletion strains, locus YMR125W, strain sto1, active compounds read low 1 | S. cerevisiae deletion strains, locus YMR129W, active compounds read low 1 | S. cerevisiae deletion strains, locus YMR205C, strain PFK2, active compounds read low 0.965 | S. cerevisiae deletion strains, locus YMR223W, strain ubp8, active compounds read low 1.02 | S. cerevisiae deletion strains, locus YMR231W, strain pep5, active compounds read low 1.01 | S. cerevisiae deletion strains, locus YMR263W, strain SAP30, active compounds read low 1 and 0.999 | S. cerevisiae deletion strains, locus YMR307W, strain GAS1, active compounds read low 1.02 | S. cerevisiae deletion strains, locus YNL067W, strain RPL9B, active compounds read low 1 | S. cerevisiae deletion strains, locus YNL071W, strain lat1, active compounds read low 0.957 | S. cerevisiae deletion strains, locus YNL128W, strain TEP1, active compounds read low 1.02 | S. cerevisiae deletion strains, locus YNL153C, strain GIM3, active compounds read low 1.01 | S. cerevisiae deletion strains, locus YNL175C, strain NOP13, active compounds read low 1.05 | S. cerevisiae deletion strains, locus YNL183C, strain NPR1, active compounds read low 0.905 | S. cerevisiae deletion strains, locus YNL197C, strain WHI3, active compounds read low 1.04 | S. cerevisiae deletion strains, locus YNL209W, strain ssb2, active compounds read low 0.973 | S. cerevisiae deletion strains, locus YNL224C, strain SQS1, active compounds read low 1.03 | S. cerevisiae deletion strains, locus YNL233W, strain BNI4, active compounds read low 1.01 | S. cerevisiae deletion strains, locus YNL248C, strain rpa49, active compounds read low 0.955 | S. cerevisiae deletion strains, locus YNL250W, strain rad50, active compounds read low 1.03 | S. cerevisiae deletion strains, locus YNL271C, strain bni1, active compounds read low 1.03 | S. cerevisiae deletion strains, locus YNL298W, strain CLA4, active compounds read low 1.03 | S. cerevisiae deletion strains, locus YNL307C, strain MCK1, active compounds read low 1.01 | S. cerevisiae deletion strains, locus YNL322C, strain KRE1 (second series), active compounds read low 0.989 | S. cerevisiae deletion strains, locus YNL322C, strain KRE1, active compounds read low 1.01 and 1 | S. cerevisiae deletion strains, locus YNR049C, strain mso1, active compounds read low 1.01 | S. cerevisiae deletion strains, locus YNR052C, strain pop2, active compounds read low 1.04 | S. cerevisiae deletion strains, locus YOL006C, strain TOP1, active compounds read low 1.04 | S. cerevisiae deletion strains, locus YOL012C, strain htz1 1.82 | S. cerevisiae deletion strains, locus YOL147C, strain pex11, active compounds read low 1.03 | S. cerevisiae deletion strains, locus YOR001W, strain rrp6, active compounds read low 0.978 | S. cerevisiae deletion strains, locus YOR061W, strain CKA2, active compounds read low 1.01 | S. cerevisiae deletion strains, locus YOR069W, strain VPS5, active compounds read low 1.01 | S. cerevisiae deletion strains, locus YOR070C, strain gyp1, active compounds read low 0.975 | S. cerevisiae deletion strains, locus YOR080W, strain dia2, active compounds read low 0.999 | S. cerevisiae deletion strains, locus YOR083W, strain WHI5 (second series), active compounds read low 1.02 | S. cerevisiae deletion strains, locus YOR106W, strain vam3, active compounds read low 0.935 | S. cerevisiae deletion strains, locus YOR136W, strain idh2, active compounds read low 1.04 | S. cerevisiae deletion strains, locus YOR144C, strain elg1, active compounds read low 1.04 | S. cerevisiae deletion strains, locus YOR184W, strain ser1, active compounds read low 1.03 | S. cerevisiae deletion strains, locus YOR231W, strain MKK1, active compounds read low 0.992 | S. cerevisiae deletion strains, locus YOR265W, strain rbl2, active compounds read low 1.01 | S. cerevisiae deletion strains, locus YOR270C, strain vph1, active compounds read low 0.926 | S. cerevisiae deletion strains, locus YOR290C, strain snf2, active compounds read low 0.952 | S. cerevisiae deletion strains, locus YOR316C, strain cot1, active compounds read low 1.02 | S. cerevisiae deletion strains, locus YPL051W, strain arl3, active compounds read low 0.932 | S. cerevisiae deletion strains, locus YPL055C, strain LGE1, active compounds read low 1.01 and 0.999 | S. cerevisiae deletion strains, locus YPL078C, strain atp4, active compounds read low 0.943 | S. cerevisiae deletion strains, locus YPL106C, strain sse1, active compounds read low 0.987 | S. cerevisiae deletion strains, locus YPL240C, strain hsp82, active compounds read low 0.992 | S. cerevisiae deletion strains, locus YPL241C, strain CIN2, active compounds read low 1.01 | S. cerevisiae deletion strains, locus YPL256C, strain CLN2, active compounds read low 1.04 | S. cerevisiae deletion strains, locus YPR119W, strain clb2, active compounds read low 1.03 | S. cerevisiae deletion strains, locus YPR141C, strain kar3, active compounds read low 1.05 | S. cerevisiae deletion strains, locus YPR163C, strain tif3, active compounds read low 1.04 | S. cerevisiae deletion strains, locus YPR167C, strain met16, active compounds read low 1.03 | S. cerevisiae deletion strains, strain wtn01, active compounds read low 1.04 | S. cerevisiae strains, strain wild type, active compounds read low 1
active: S. cerevisiae deletion strains, locus YLR262C, strain YPT6 (second series), active compounds read low 0.827 | S. cerevisiae deletion strains, locus YOR083W, strain WHI5, active compounds read low 0.883

— PubChem BioAssay AID1159580 (chemical genetic matrix, 2015)
